Holding throughout (experiment): NCI-60 one-dose screen, 48 h (100 = growth as untreated, 0 = no growth, -100 = all killed)
Test [1] has as its system SK-MEL-2 melanoma. The note with it: 10 µM unless noted.
Test [2] has as its system EKVX NSCLC. Conditions: 10 µM unless noted.
For test [3], the system named is SN12C renal. The note with it: 10 µM unless noted.
For test [4], the system named is UO-31 renal. Conditions: 10 µM unless noted.
For test [5], the system named is TK-10 renal. The note with it: 10 µM unless noted.
In test [6] the test system is ACHN renal. The note with it: 10 µM unless noted.
Test [7] deals with CAKI-1 renal. The note with it: 10 µM unless noted.
Test [8] deals with A498 renal. Conditions: 10 µM unless noted.
For test [9], the system named is CCRF-CEM leukemia. The note with it: 10 µM unless noted.
For test [10], the system named is MOLT-4 leukemia. The note with it: 10 µM unless noted.
Test [11] relates to SR leukemia. Conditions: 10 µM unless noted.
The test system of test [12] is RPMI-8226 leukemia. Conditions: 10 µM unless noted.
Test [13] has as its system OVCAR-8 ovarian. Conditions: 10 µM unless noted.
The subject of test [14] is OVCAR-5 ovarian. Conditions: 10 µM unless noted.
Test [15] relates to OVCAR-4 ovarian. The note with it: 10 µM.
The test system of test [16] is SK-OV-3 ovarian. Conditions: 10 µM unless noted.
Test [17] concerns IGROV1 ovarian. The note with it: 10 µM unless noted.
The test system of test [18] is NCI/ADR-RES ovarian. Conditions: 10 µM unless noted.
In test [19] the test system is HS 578T breast. Conditions: 10 µM unless noted.
For test [20], the system named is OVCAR-3 ovarian. The note with it: 10 µM unless noted.

The panel holds about 83,000 compounds, 20% with a hit somewhere; the sample as a whole holds those more often.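 Step 1: grow cells in 96-well plates. Step 2: add test compound at a single concentration. Step 3: incubate 48 h. Step 4: record percent growth.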 A number with no mark means an inactive call. The source made the active and inactive calls. The calls were made as follows: active = growth percent below 10; inactive = the rest.

For `O=C1CC(C(F)(F)F)Cc2nc3ccc(Br)cc3cc21` (stereo unspecified), the growth in [1] is 107%; in test [2], 81%; in test [3] it was 85.8%; in test [4], 59.7%; in [5], 145%; in test [6] it was 91.5%. Further, the growth was 75.5% in [7]; 49.7% in test [8]; 98.1% in [9]; 77.8% in test [10]; 75.2% in [11]; 77.5% in test [12]. Moreover, the growth in test [13] was 95.7%; in test [14] it was 87.2%; in [15], 74.6%; in test [16], 85.7%; in test [17], 73.4%; in [18], 95.1%.

On to `Oc1ccc(N=Nc2nccs2)c(O)c1`, for which the growth was 97.7% in [1]; 41.4% in test [2]; 73.7% in [3]; 39.2% in test [4]; 60.3% in [5]; 30.3% in test [6]. For the same compound, the growth in [7] is 25.9%; in test [8], 225%; in test [9], 19.5%; in test [10] it was 11.8%; in test [11] it was 8.21% (active); in [12] it was 20.1%. Moreover, the growth in test [13] is 36.4%; in test [14] it was 87.5%; in test [15], 25.9%; in [16], 78.2%; in test [17] it was 42.9%; in test [19], 80.2%. The growth in test [18] is 12.4%.

Regarding `C[C@]12CCc3c(ccc4cc(O)ccc34)[C@@H]1CC[C@H]2O`, the growth in [1] was 101%; in test [2] it was 56.9%; in [3], 87.6%; in [4], 87.2%; in test [5], 102%; in [6], 103%. Moreover, the growth is 87.8% in test [7]; 85% in test [8]; 90.4% in [9]; 95.1% in test [10]; 74.3% in test [11]; 94.6% in [12]. For the same compound, the growth is 103% in [13]; 107% in [14]; 96.1% in test [15]; 121% in test [16]; 110% in test [17]; 29.8% in test [19]. Moreover, the growth in test [18] is 101%.

Regarding `FC(F)(F)c1ccc2c(c1)Sc1ccccc1N2`, the growth in [1] is 106%; in [2], 91.6%; in test [3], 100%; in [4], 73.6%; in [5], 101%; in [6] it was 101%. Moreover, the growth is 82% in [7]; 80.7% in test [8]; 102% in [9]; 88.7% in [10]; 89.5% in [11]; 92.7% in test [12]. For the same compound, the growth in [13] is 96.7%; in test [14], 98.2%; in test [15] it was 97%; in test [16], 105%; in test [17], 92.6%; in test [19], 85.5%. In addition, in [18], the growth is 104%.

`O=C(Nc1cccc(C2=NCCN2)c1)c1cccc(C(=O)Nc2cccc(C3=NCCN3)c2)c1`: the growth in [1] was 103%; in test [2] it was 88.6%; in [3] it was 95.7%; in test [4] it was 84.5%; in [5] it was 89.3%; in test [6], 101%. In addition, the growth is 92.6% in [7]; 111% in [8]; 104% in test [9]; 100% in [10]; 92.3% in test [11]; 94.3% in test [12]. Besides, the growth was 101% in [13]; 95.7% in test [14]; 94.7% in [15]; 104% in [16]; 99.1% in test [17]; 98.4% in [19]. The growth in [18] was 98.8%.

With `C=C1C(=O)O[C@H]2[C@H]1CC/C(COC(=O)NCc1ccc(Cn3c(=O)sn(-c4ccc(Cl)cc4)c3=O)cc1)=C\CC[C@@]1(C)O[C@@H]21`, the growth in [1] is 88.2%; in test [2] it was 99.6%; in test [3], 70.4%; in test [4], 57.7%; in test [5], 45%; in test [6], 65.5%. The growth in [7] is 61%; in test [8], 107%; in test [9] it was 0.529% (active); in test [10], 23.2%; in test [11], 72.3%; in [12], 4.32% (active). The growth in [13] was 84%; in test [14], 93.2%; in test [15], 54.2%; in [16] it was 107%; in test [17], 54.4%; in test [19], 106%. Besides, the growth in test [18] was 102%.

For `CC(C)OC(=O)Nc1cc(F)c(F)cc1F`, the growth is 95.4% in test [1]; 94.1% in test [2]; 102% in test [3]; 86.1% in [4]; 96.3% in test [5]; 101% in [6]. Further, the growth was 97.1% in [7]; 93.6% in test [8]; 103% in test [9]; 103% in test [10]; 102% in test [11]; 101% in [12]. Besides, the growth in test [13] is 100%; in [14], 93.5%; in [15], 103%; in test [16], 100%; in [17] it was 95.5%; in test [19], 101%. In addition, in test [18], the growth was 102%.

As to `COCCCNc1nc(NC(=O)c2cc(Br)cc(C(F)(F)F)c2)cc(-c2cccnc2)n1`, the growth in test [1] is 80.6%; in [2] it was 96%; in [3], 89.1%; in test [4] it was 60.6%; in [5], 95.8%; in test [6], 87.4%. Also, the growth is 81.4% in [7]; 76.2% in test [8]; 80.8% in test [9]; 80.1% in test [10]; 83.4% in test [11]; 65.6% in test [12]. The growth in [13] is 87.5%; in test [14], 100%; in test [15] it was 92.3%; in [16], 92.2%; in [17], 91.3%; in [20], 109%. Besides, in test [18], the growth is 99.5%.

These data come from PubChem BioAssay (NCI).
